Measured values taken from PubChem BioAssay (NCI).
Compounds without any hit were thinned out: in the full panel of roughly 79,000, 15% have a hit. Calls of active or inactive are those of the source. No stated cut-off is given here; in the data, active means growth inhibition above about 70%; inactive means the rest.

Tests used:
[1] = NCI Yeast Anticancer Drug Screen. Data for the rad50 strain (AID 155);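 further: 0% = growth of vehicle-only cultures of the same strain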; settings: S. cerevisiae rad50 strain growth inhibition, active compounds read high
Summary of the method: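 Cells are treated with compound, grown, and their growth is then scored against vehicle-only cultures of the same repair-deficient yeast strain.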

[2] = NCI Yeast Anticancer Drug Screen. Data for the mec2-1 strain (AID 157); settings: S. cerevisiae mec2-1 strain, active compounds read high
Summary of the method: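 Each compound was tested on mec2-1 yeast, a strain altered in DNA damage repair or cell cycle control. Growth inhibition is reported relative to vehicle.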

[3] = NCI Yeast Anticancer Drug Screen. Data for the sgs1 mgt1 strain (AID 161);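 further: 0% = growth of cultures given vehicle only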; settings: S. cerevisiae sgs1 mgt1 strain, active compounds read high
Summary of the method: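 Test agents were incubated with a DNA-repair-mutant yeast strain. Growth was then read and compared against vehicle-treated controls.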

[4] = NCI Yeast Anticancer Drug Screen. Data for the cln2 rad14 strain (AID 165);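 further: 0% = growth equal to vehicle treated cultures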; settings: S. cerevisiae cln2 rad14 strain, active compounds read high
Summary of the method: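 Test compounds were added to cln2 rad14 yeast cultures; inhibition of growth was then determined by comparison with vehicle treatment.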

[5] = NCI Yeast Anticancer Drug Screen. Data for the bub3 strain (AID 167); settings: S. cerevisiae bub3 mutant strain, active compounds read high
Summary of the method: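 Part of a panel of yeast mutants defective in DNA damage repair or cell cycle regulation. Each strain is grown with compound, and inhibition is calculated relative to solvent-treated cultures.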

[6] = NCI Yeast Anticancer Drug Screen. Data for the mlh1 rad18 strain (AID 175); settings: S. cerevisiae mlh1 rad18 strain growth inhibition, active compounds read high
Summary of the method: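 Inhibition values reflect reduced growth of mutant yeast versus vehicle-treated controls following compound exposure; the mutations affect DNA damage repair.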

[7] = at 5.0 µM (retest, dose inferred, filed as 0.5)
[8] = at 50.0 µM (retest, dose inferred, filed as 5.0)

Measured: growth inhibition

COc1ccc(C2=NN(c3ccccc3)C[N+](c3ccc(OC)cc3)=N2)cc1
active: [1]; [8] 72% | [1]; at 50.0 µM 96.5% | [2]; at 50.0 µM 97.5% | [3]; at 50.0 µM 97.7% | [4]; [8] 96% | [4]; at 50.0 µM 96.4% | [5]; [8] 99% | [5]; at 50.0 µM 97.7% | [6]; [8] 84% | [6]; at 50.0 µM 96.8%
inactive: [1]; [7] 22% | [2]; [7] -7% | [2]; [8] 51% | [3]; [7] 9% | [3]; [8] 48% | [4]; [7] 10% | [5]; [7] -10% | [6]; [7] 6%

N#Cc1ccccc1NC1OCC(O)C(O)C1O (stereo unspecified)
inactive: [1]; [7] -149% | [1]; [8] -139% | [1]; at 50.0 µM 0.45% | [2]; [7] -45% | [2]; [8] -45% | [2]; at 50.0 µM -3.35% | [3]; [7] -61% | [3]; [8] -79% | [3]; at 50.0 µM 10.6% | [4]; [7] -58% | [4]; [8] -53% | [4]; at 50.0 µM 16.1% | [5]; [7] -67% | [5]; [8] -74% | [5]; at 50.0 µM 7.2% | [6]; [7] -145% | [6]; [8] -105% | [6]; at 50.0 µM -3.35%

CC[O-].CC[O-].[O-]c1ccccc1C=Nc1ccccc1.[O-]c1ccccc1C=Nc1ccccc1.[Ti+4]
inactive: [1]; [7] 23% | [1]; [8] 23% | [1]; at 50.0 µM 50.5% | [2]; [7] 22% | [2]; [8] 22% | [2]; at 50.0 µM 14.8% | [3]; [7] 12% | [3]; [8] 12% | [3]; at 50.0 µM 19.8% | [4]; [7] 13% | [4]; [8] 13% | [4]; at 50.0 µM 29.9% | [5]; [7] 12% | [5]; [8] 12% | [5]; at 50.0 µM 19.9% | [6]; [7] 23% | [6]; [8] 23% | [6]; at 50.0 µM 19.9%

Cc1ccc(C)c2[nH]c(-c3ccccc3)cc12
inactive: [1]; [7] -1% | [2]; [7] -37% | [3]; [7] 0% | [4]; [7] 0% | [5]; [7] -5% | [6]; [7] -1%
active: [1]; [8] 99% | [1]; at 50.0 µM 99.3% | [2]; [8] 99% | [2]; at 50.0 µM 99.2% | [3]; [8] 99% | [3]; at 50.0 µM 99.3% | [4]; [8] 99% | [4]; at 50.0 µM 99.1% | [5]; [8] 99% | [5]; at 50.0 µM 99.2% | [6]; [8] 99% | [6]; at 50.0 µM 99.2%

CCCCOc1ccc(NC(=S)Nc2ccc(OCCN(CC)CC)cc2)cc1
inactive: [1]; [7] -4% | [1]; [8] 45% | [1]; at 50.0 µM 63.6% | [2]; [7] 28% | [2]; at 50.0 µM 39.1% | [3]; [7] 21% | [3]; [8] 67% | [4]; [7] 4% | [4]; [8] 35% | [5]; [7] 3% | [5]; [8] 54% | [6]; [7] 35%
active: [2]; [8] 70% | [3]; at 50.0 µM 83.8% | [4]; at 50.0 µM 80.8% | [5]; at 50.0 µM 71% | [6]; [8] 71% | [6]; at 50.0 µM 79.2%

O=C1CSC(c2ccc([N+](=O)[O-])cc2)N1c1ccc(-c2ccc(-n3c(-c4ccccc4)nc4ccccc4c3=O)cc2)cc1 (stereo unspecified)
active: [1]; [8] 91% | [1]; at 50.0 µM 85.2% | [2]; [8] 79% | [2]; at 50.0 µM 84.4% | [3]; [8] 93% | [3]; at 50.0 µM 94% | [4]; [8] 75% | [4]; at 50.0 µM 72.5% | [5]; [8] 95% | [5]; at 50.0 µM 95.2% | [6]; [8] 96% | [6]; at 50.0 µM 94.8%
inactive: [1]; [7] -1% | [2]; [7] 13% | [3]; [7] 14% | [4]; [7] 31% | [5]; [7] -14% | [6]; [7] 19%

NCC(CS)C(=O)NC(CS)C(=O)NC(CS)C(=O)NCCNc1ccc(NCCNC(=O)C(CS)NC(=O)C(CS)NC(=O)C(CN)CS)c2c1C(=O)c1c(O)ccc(O)c1C2=O (stereo unspecified)
active: [1]; [7] 80% | [1]; [8] 78% | [2]; [8] 85% | [2]; at 50.0 µM 70.8% | [3]; [8] 82% | [3]; at 50.0 µM 72% | [4]; [8] 84% | [6]; [8] 75%
inactive: [1]; at 50.0 µM 61.1% | [2]; [7] 34% | [3]; [7] 36% | [4]; [7] 23% | [4]; at 50.0 µM 65.7% | [5]; [7] 36% | [5]; [8] 58% | [5]; at 50.0 µM 65% | [6]; [7] 40% | [6]; at 50.0 µM 53.9%
